According to PubChem BioAssay AID2561 (National Center for Advancing Translational Sciences (NCATS), 2010):
Inconclusive results are not listed. Active and inactive are the calls of the source. The call rests on the fitted dose curve; in most records, active means well fitted inhibition curve with a large enough effect; inconclusive means small, poorly fitted or top-dose-only effect, or effect the other way; inactive means flat fitted curve, though single readings scatter.

The compounds below were run against Pyruvate kinase (Leishmania mexicana) (UniProt Q27686) (assay: Confirmation Assay for Inhibitors of Leishmania Mexicana Pyruvate Kinase (LmPK): for Probe SAR). Conditions: purified LmPK, ATP generation, Kinase-Glo luminescence; series mostly up to 57.5 µM; activity change, negative = inhibition: at the top concentration.
Pyruvate kinase (Leishmania mexicana), sequence (Q27686 whole entry, looked up): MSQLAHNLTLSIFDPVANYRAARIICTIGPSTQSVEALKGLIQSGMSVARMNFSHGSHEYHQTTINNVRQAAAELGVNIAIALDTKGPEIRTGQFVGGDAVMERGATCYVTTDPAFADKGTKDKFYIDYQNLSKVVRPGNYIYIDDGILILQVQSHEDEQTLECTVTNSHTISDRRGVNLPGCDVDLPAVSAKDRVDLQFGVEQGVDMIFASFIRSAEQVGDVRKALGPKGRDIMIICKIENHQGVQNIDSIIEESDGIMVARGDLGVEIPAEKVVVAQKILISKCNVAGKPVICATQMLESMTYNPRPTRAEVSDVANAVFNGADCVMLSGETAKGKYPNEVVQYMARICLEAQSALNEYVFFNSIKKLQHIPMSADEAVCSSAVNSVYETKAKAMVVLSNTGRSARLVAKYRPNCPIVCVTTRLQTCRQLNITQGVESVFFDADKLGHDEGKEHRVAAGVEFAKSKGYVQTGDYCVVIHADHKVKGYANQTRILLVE
From the text: NIH Chemical Genomics Center [NCGC] Malcolm Walkinshaw, Hugh Morgan, Linda Gilmore University of Edinburgh, UK MLPCN Grant: 1 R03 MH085697-01 NCGC Assay Overview: Pyruvate kinase (L. Mexicana) (LmPK) enzyme was supplied as a highly purified (>95% pure) sulphate-free preparation from University of Edinburgh, UK and assayed for its ability to generate ATP from ADP using phosphoenolpyruvate (PEP) as a substrate. ATP generation was detected in a coupled reaction by luciferase-mediated luminescence, an ATP-dependent process. Pyruvate kinase substrates, PEP and ADP, were present in the assay at Km and approximately 10-fold below Km respectively. The enzyme was assayed at an intermediate level of activity to screen for both inhibitors and activators.
NCGC Assay Protocol Summary: Three uL of enzyme mix (kept on ice) in assay buffer (50 mM Imidazole pH7.2, 50 mM KCl, 7 mM MgCl2, 0.01% Tween 20, 0.05% BSA) containing PEP (0.5 mM final concentration) and LmPK (0.1 nM final concentration) was dispensed into white solid bottom 1,536 well microtiter plates. 23 nL of compound were delivered by a pin tool and 1 uL of ADP mix in assay buffer (r.t; 0.1 mM final ADP concentration) was added. Plates were incubated at room temperature for 1 hour. Two uL of detection mix (Kinase-Glo, Promega; at 4 degree Celsius protected from light) was added and luminescence read by a ViewLux (Perkin Elmer) at 1 second exposure/plate. Data were normalized to the uninhibited and AC100 inhibition (no enzyme). To monitor activation, the first column contained a five-fold concentration of LmPK (0.5 nM).
Potency means the concentration at half of the fitted maximal effect.
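Wherever activity change, negative = inhibition is given: plate controls were uninhibited enzyme for no effect and no enzyme wells for full effect.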

Potency, active:
O=S1(=O)N=C(Oc2cccc3ccccc23)c2ccccc21 4.11 µM, O=S1(=O)N=C(Oc2ccccc2)c2ccccc21 8.01 µM, COc1ccc(OC2=NS(=O)(=O)c3ccccc32)cc1 4.31 µM, Cc1ccccc1OC1=NS(=O)(=O)c2ccccc21 4.43 µM, CC(C)c1ccccc1SC1=NS(=O)(=O)c2ccccc21 1.83 µM, O=S1(=O)N=C(Oc2cccc(C(F)(F)F)c2)c2ccccc21 4.61 µM, O=C1c2ccccc2C(=O)C1c1nccc2ccccc12 18.3 µM

Activity change, negative = inhibition, inactive:
Cc1ccc(-c2nc3ccccn3c2Nc2ccccc2C)o1 6.67%, COc1ccccc1NS(=O)(=O)c1ccc2c(c1)CCC(=O)N2 -2.12%, Cc1ccc(-c2nc3ccc(Cl)cn3c2Nc2ccccc2)o1 -0.673%, Cc1nc(-c2ccc(S(=O)(=O)Nc3ccc(C)c(C)c3)s2)cs1 15.4%, Cc1ccc(NS(=O)(=O)c2cc3c(cc2/C=C/c2ccccc2)NC(=O)CO3)cc1C 11%, COc1ccc(NS(=O)(=O)c2ccccc2)cc1NS(=O)(=O)c1ccccc1 31.7%, COC(=O)c1ccccc1S(=O)(=O)Nc1ccc(OC)cc1 4.6%, Cc1ccc(Nc2c(-c3ccc(C)o3)nc3ccccn23)cc1 16.8%, Cc1ccc(NS(=O)(=O)c2cc3c(cc2-c2ccsc2)NC(=O)CO3)cc1C 1.92%, COc1cccc(N2C(=O)c3ccccc3C2=O)c1 8.16%, Cc1ccc(NS(=O)(=O)c2ccc(F)cc2)cc1C -9.65%, Cc1ccc(NS(=O)(=O)c2ccc3[nH]c(=O)[nH]c3c2)cc1C 0.937%, O=[S+]1([O-])N=C(Oc2cccnc2)c2ccccc21 4.41%, Cc1ccc2nc(-c3ccc(C)o3)c(Nc3ccc4c(c3)OCO4)n2c1 -10.7%, O=S1(=O)N=C(OCc2ccccc2)c2ccccc21 -4.08%, Cc1cccc(NS(=O)(=O)c2ccc3c(c2)CCC(=O)N3)c1 -10.1%, Cc1ccc(Nc2c(-c3ccc(C)s3)nc3cccc(C)n23)cc1 -1.87%, O=C1c2ccccc2C(=O)N1Cc1ccncc1 -15.4%, CC(=O)N1CCc2cc(S(=O)(=O)Nc3ccc(C)c(C)c3)ccc21 -1.54%, O=C1CCc2cc(S(=O)(=O)Nc3cccc(F)c3)ccc2N1 10.2%, Cc1ccc(-c2nc3ccccn3c2Nc2ccc(F)cc2)o1 9.62%, Cc1ccc(NS(=O)(=O)c2cc3c(cc2-c2ccccc2)NC(=O)CO3)cc1C 1.9%, Cc1ccccc1NS(=O)(=O)c1ccc2c(c1)CCC(=O)N2 10.1%, Cc1ccc(NS(=O)(=O)c2ccc3c(ccn3C)c2)cc1C -11%, COc1cccc(N2C(=O)c3ccccc3C2=O)n1 -0.188%, Cc1ccc(NS(=O)(=O)c2ccc3c(c2)NC(=O)CO3)cc1C 18.8%, CC(=O)Nc1ccc(S(=O)(=O)Nc2ccc(C)c(C)c2)cc1 -4.95%, Cc1ccc(NS(=O)(=O)c2ccc3c(c2)CCCC(=O)N3)cc1C 13.9%, Cc1ccc(N2C(=O)c3ccccc3C2=O)c(C)c1 8.62%, Cc1cc(N2C(=O)c3ccccc3C2=O)n[nH]1 10.3%, Cc1ccc(C)c(O)c1 -3.02%, O=C1NS(=O)(=O)c2cscc21 2.97%, Cc1ccc(NS(=O)(=O)c2cccc(Cl)c2)cc1C 14.4%
